Measured values: PubChem BioAssay AID1159580 (chemical genetic matrix, 2015)
Where “and” joins values, the source holds several entries; their conditions need not be identical. Identical values can stand only once. Among all 5,500 compounds or so, about 2,000 (36%) were called active. About 18% were inconclusive and are not listed. No stated cut-off is given here; in the data, active means normalized growth mostly below about 0.91 (no sharp cut-off); inconclusive means no clear call, values can overlap the other calls; inactive means mostly above about 0.92. The list shows a part of the results.

Assay: chemical genetic growth profiling, strain panel (AID 1159580);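 further: tested at 20 µM; growth read once vehicle control cultures reached saturation at 30 °C; 1 = growth at the plate median or of vehicle wells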
Conditions: growth OD

Measured: normalized growth

CCN(CC)CCOC(=O)C(c1ccccc1)C1CCCCC1 (configuration not stated)
inactive: S. cerevisiae deletion strains, locus YAL013W, strain DEP1, stronger effect = lower value 1 | S. cerevisiae deletion strains, locus YBR021W, strain FUR4, stronger effect = lower value 1 | S. cerevisiae deletion strains, locus YBR229C, strain ROT2, stronger effect = lower value 1 | S. cerevisiae deletion strains, locus YCL029C, strain bik1, stronger effect = lower value 0.958 | S. cerevisiae deletion strains, locus YDL035C, strain GPR1, stronger effect = lower value 0.999 | S. cerevisiae deletion strains, locus YDL074C, strain BRE1, stronger effect = lower value 0.948 | S. cerevisiae deletion strains, locus YDL101C, strain DUN1, stronger effect = lower value 0.983 | S. cerevisiae deletion strains, locus YDL134C, strain PPH21, stronger effect = lower value 1.01 | S. cerevisiae deletion strains, locus YDL185W, strain tfp1, stronger effect = lower value 0.946 | S. cerevisiae deletion strains, locus YDL192W, strain arf1, stronger effect = lower value 0.971 | S. cerevisiae deletion strains, locus YDR101C, strain arx1, stronger effect = lower value 0.964 | S. cerevisiae deletion strains, locus YDR150W, strain NUM1, stronger effect = lower value 0.989 | S. cerevisiae deletion strains, locus YDR162C, strain NBP2, stronger effect = lower value 0.99 | S. cerevisiae deletion strains, locus YDR318W, strain mcm21, stronger effect = lower value 0.97 | S. cerevisiae deletion strains, locus YDR388W, stronger effect = lower value 0.948 | S. cerevisiae deletion strains, locus YDR502C, strain sam2, stronger effect = lower value 0.998 | S. cerevisiae deletion strains, locus YEL061C, strain CIN8, stronger effect = lower value 0.999 | S. cerevisiae deletion strains, locus YER110C, stronger effect = lower value 0.973 | S. cerevisiae deletion strains, locus YER155C, strain BEM2, stronger effect = lower value 1 | S. cerevisiae deletion strains, locus YER167W, strain BCK2, stronger effect = lower value 1.01 | S. cerevisiae deletion strains, locus YGL078C, strain dbp3, stronger effect = lower value 0.99 | S. cerevisiae deletion strains, locus YGL086W, strain mad1, stronger effect = lower value 1.02 | S. cerevisiae deletion strains, locus YGL248W, strain PDE1, stronger effect = lower value 1.01 | S. cerevisiae deletion strains, locus YGR078C, strain PAC10, stronger effect = lower value 0.966 | S. cerevisiae deletion strains, locus YGR135W, strain pre9, stronger effect = lower value 0.968 | S. cerevisiae deletion strains, locus YGR229C, strain SMI1, stronger effect = lower value 0.972 | S. cerevisiae deletion strains, locus YGR252W, strain gcn5, stronger effect = lower value 1.11 | S. cerevisiae deletion strains, locus YHR030C, strain SLT2, stronger effect = lower value 0.995 and 1.06 | S. cerevisiae deletion strains, locus YHR079C, strain IRE1 (second series), stronger effect = lower value 0.964 | S. cerevisiae deletion strains, locus YHR079C, strain IRE1, stronger effect = lower value 1.04 | S. cerevisiae deletion strains, locus YHR094C, strain hxt1, stronger effect = lower value 0.975 | S. cerevisiae deletion strains, locus YHR129C, strain ARP1, stronger effect = lower value 0.992 | S. cerevisiae deletion strains, locus YHR200W, strain rpn10, stronger effect = lower value 0.975 | S. cerevisiae deletion strains, locus YIL066C, strain RNR3, stronger effect = lower value 0.984 | S. cerevisiae deletion strains, locus YIL073C, strain SPO22, stronger effect = lower value 0.958 | S. cerevisiae deletion strains, locus YIL125W, strain kgd1, stronger effect = lower value 0.986 | S. cerevisiae deletion strains, locus YIR030C, strain dcg1, stronger effect = lower value 0.981 | S. cerevisiae deletion strains, locus YJL095W, strain BCK1, stronger effect = lower value 0.938 and 1.05 | S. cerevisiae deletion strains, locus YJL134W, strain LCB3, stronger effect = lower value 0.998 | S. cerevisiae deletion strains, locus YJL168C, strain set2, stronger effect = lower value 0.966 | S. cerevisiae deletion strains, locus YJL187C, strain SWE1 (second series), stronger effect = lower value 0.969 | S. cerevisiae deletion strains, locus YJR043C, strain POL32, stronger effect = lower value 0.991 | S. cerevisiae deletion strains, locus YJR066W, strain TOR1, stronger effect = lower value 1 | S. cerevisiae deletion strains, locus YJR075W, strain HOC1, stronger effect = lower value 0.954 | S. cerevisiae deletion strains, locus YKL009W, strain mrt4, stronger effect = lower value 0.962 | S. cerevisiae deletion strains, locus YKL068W, stronger effect = lower value 0.978 | S. cerevisiae deletion strains, locus YKL085W, strain MDH1 (second series), stronger effect = lower value 0.97 | S. cerevisiae deletion strains, locus YKL085W, strain MDH1, stronger effect = lower value 0.97 | S. cerevisiae deletion strains, locus YKL190W, strain CNB1, stronger effect = lower value 0.989 | S. cerevisiae deletion strains, locus YKR001C, strain vps1, stronger effect = lower value 0.999 | S. cerevisiae deletion strains, locus YLR039C, strain RIC1, stronger effect = lower value 1.12 | S. cerevisiae deletion strains, locus YLR058C, strain SHM2, stronger effect = lower value 1 | S. cerevisiae deletion strains, locus YLR102C, strain apc9, stronger effect = lower value 0.983 | S. cerevisiae deletion strains, locus YLR113W, strain HOG1, stronger effect = lower value 1.02 | S. cerevisiae deletion strains, locus YLR262C, strain YPT6, stronger effect = lower value 1.12 | S. cerevisiae deletion strains, locus YLR268W, strain sec22, stronger effect = lower value 0.906 | S. cerevisiae deletion strains, locus YLR330W, strain CHS5, stronger effect = lower value 1 | S. cerevisiae deletion strains, locus YLR342W, strain FKS1 (second series), stronger effect = lower value 1.02 | S. cerevisiae deletion strains, locus YLR371W, strain rom2, stronger effect = lower value 0.962 | S. cerevisiae deletion strains, locus YLR418C, strain cdc73, stronger effect = lower value 0.931 | S. cerevisiae deletion strains, locus YML016C, strain PPZ1, stronger effect = lower value 1 | S. cerevisiae deletion strains, locus YML032C, strain rad52, stronger effect = lower value 0.948 | S. cerevisiae deletion strains, locus YML124C, strain tub3, stronger effect = lower value 0.977 | S. cerevisiae deletion strains, locus YMR078C, strain ctf18, stronger effect = lower value 0.949 | S. cerevisiae deletion strains, locus YMR223W, strain ubp8, stronger effect = lower value 1.01 | S. cerevisiae deletion strains, locus YMR263W, strain SAP30, stronger effect = lower value 0.969 | S. cerevisiae deletion strains, locus YMR307W, strain GAS1, stronger effect = lower value 1.23 | S. cerevisiae deletion strains, locus YNL067W, strain RPL9B, stronger effect = lower value 0.965 | S. cerevisiae deletion strains, locus YNL128W, strain TEP1, stronger effect = lower value 0.98 | S. cerevisiae deletion strains, locus YNL153C, strain GIM3, stronger effect = lower value 0.973 | S. cerevisiae deletion strains, locus YNL183C, strain NPR1, stronger effect = lower value 0.983 | S. cerevisiae deletion strains, locus YNL233W, strain BNI4, stronger effect = lower value 0.99 | S. cerevisiae deletion strains, locus YNL250W, strain rad50, stronger effect = lower value 0.992 | S. cerevisiae deletion strains, locus YNL271C, strain bni1, stronger effect = lower value 0.974 | S. cerevisiae deletion strains, locus YNL298W, strain CLA4, stronger effect = lower value 0.969 | S. cerevisiae deletion strains, locus YNL307C, strain MCK1, stronger effect = lower value 0.978 | S. cerevisiae deletion strains, locus YNL322C, strain KRE1, stronger effect = lower value 0.988 | S. cerevisiae deletion strains, locus YNR052C, strain pop2, stronger effect = lower value 0.952 | S. cerevisiae deletion strains, locus YOL006C, strain TOP1, stronger effect = lower value 0.94 | S. cerevisiae deletion strains, locus YOL012C, strain htz1 1.03 | S. cerevisiae deletion strains, locus YOL147C, strain pex11, stronger effect = lower value 0.976 | S. cerevisiae deletion strains, locus YOR061W, strain CKA2, stronger effect = lower value 0.993 | S. cerevisiae deletion strains, locus YOR069W, strain VPS5, stronger effect = lower value 1 | S. cerevisiae deletion strains, locus YOR136W, strain idh2, stronger effect = lower value 0.981 | S. cerevisiae deletion strains, locus YOR144C, strain elg1, stronger effect = lower value 0.981 | S. cerevisiae deletion strains, locus YOR184W, strain ser1, stronger effect = lower value 0.97 | S. cerevisiae deletion strains, locus YOR231W, strain MKK1, stronger effect = lower value 1.04 | S. cerevisiae deletion strains, locus YOR316C, strain cot1, stronger effect = lower value 0.955 | S. cerevisiae deletion strains, locus YPL055C, strain LGE1, stronger effect = lower value 0.959 | S. cerevisiae deletion strains, locus YPL241C, strain CIN2, stronger effect = lower value 1 | S. cerevisiae deletion strains, locus YPL256C, strain CLN2, stronger effect = lower value 1.06 | S. cerevisiae deletion strains, locus YPR119W, strain clb2, stronger effect = lower value 0.964 | S. cerevisiae deletion strains, locus YPR141C, strain kar3, stronger effect = lower value 0.975 | S. cerevisiae deletion strains, locus YPR163C, strain tif3, stronger effect = lower value 0.961 | S. cerevisiae deletion strains, locus YPR167C, strain met16, stronger effect = lower value 0.96 | S. cerevisiae deletion strains, strain wtn01, stronger effect = lower value 0.938 | S. cerevisiae strains, strain wild type, stronger effect = lower value 0.995
